# Measured values from the supplement of paper PMC10105736.
# A number with no mark means an inactive call.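 The calls were made as follows: active = MAPPIT score above the 99th percentile of random reference set scores in the same batch; inactive = at or below it.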
# B1: SdhB (protein)
# chain: MLATEARQILSRVGSLVARNQMRAISNGTAQLEQQAQPKEAQEPQIKKFEIYRWNPDNAGEKPYMQTYEVDLRECGPMVLDALIKIKNEMDPTLTFRRSCREGICGSCAMNIGGTNTLACISKIDINTSKSLKVYPLPHMYVVRDLVPDMNNFYEQYRNIQPWLQRKNEAGEKKGKAQYLQSVEDRSKLDGLYECILCACCSTSCPSYWWNAEKYLGPAVLMQAYRWIIDSRDENSAERLNKLKDPFSVYRCHTIMNCTRTCPKGLNPGRAIAEIKKLLSGLASKPAPKLETAALHK
# B2: Ror (protein)
# chain: MNKYSAFIVCISLVLLFTKKDVGSHNVDSRIYGFQQSSGICHIYNGTICRDVLSNAHVFVSPNLTMNDLEERLKAAYGVIKESKDMNANCRMYALPSLCFSSMPICRTPERTNLLYFANVATNAKQLKNVSIRRKRTKSKDIKNISIFKKKSTIYEDVFSTDISSKYPPTRESENLKRICREECELLENELCQKEYAIAKRHPVIGMVGVEDCQKLPQHKDCLSLGITIEVDKTENCYWEDGSTYRGVANVSASGKPCLRWSWLMKEISDFPELIGQNYCRNPGSVENSPWCFVDSSRERIIELCDIPKCADKIWIAIVGTTAAIILIFIIIFAIILFKRRTIMHYGMRNIHNINTPSADKNIYGNSQLNNAQDAGRGNLGNLSDHVALNSKLIERNTLLRINHFTLQDVEFLEELGEGAFGKVYKGQLLQPNKTTITVAIKALKENASVKTQQDFKREIELISDLKHQNIVCILGVVLNKEPYCMLFEYMANGDLHEFLISNSPTEGKSLSQLEFLQIALQISEGMQYLSAHHYVHRDLAARNCLVNEGLVVKISDFGLSRDIYSSDYYRVQSKSLLPVRWMPSESILYGKFTTESDVWSFGVVLWEIYSYGMQPYYGFSNQEVINLIRSRQLLSAPENCPTAVYSLMIECWHEQSVKRPTFTDISNRLKTWHEGHFKASNPEM
# B3: comm (protein)
# chain: MISTTDYPTVETTTTAEELYAEYISAPASSMSPAAIAEHLQQNQITFEIPSAHDLRHIDALNSFNALLQRIGNAAVSYDPAPPSGWSPDGSISTEQLSKSVVLDLADLRDRSEESGESSWWSQIFGDADMHVIINYLWIGVVSSLVILSLVFILFSCYFYRKFRTWKKCNKDIRAQIHAASDSYSSHLVGCDASRLLLHQQMQHPHHRSSEAGFYQIESPPCYTIATGLPSYDEALHHQPRHFAYGMKFVYPSLAAVHHHHHCISNWEKQEPLNKLQKCKLSAAAAVEEDKADSSSSTSASASPSSSESSNLATATPAICINMPSGRQDEEVDNSDSDSAIAVAVAVAQSLQPAAPADDDCASLVVVVAA
# B4: DENR (protein)
# chain: MTNEDVGTNSVADRLQLGPREGVTYPIQMKYCGHCTMPIEYCEYYPEYEKCKEWLELHMPDDFERLKIEEEAAAADGTDDDKKRQKRGGKGLLRVKKKEDVPKRICVSRAARGKKKSVTVVTGLSTFDIDLKVAAKFFGTKFACGSSVTGDDEIVIQGDVKDDLFDVIPEKWAEIDEDVIEDLGDQKRT
# B5: porin (protein)
# chain: MAPPSYSDLGKQARDIFSKGYNFGLWKLDLKTKTSSGIEFNTAGHSNQESGKVFGSLETKYKVKDYGLTLTEKWNTDNTLFTEVAVQDQLLEGLKLSLEGNFAPQSGNKNGKFKVAYGHENVKADSDVNIDLKGPLINASAVLGYQGWLAGYQTAFDTQQSKLTTNNFALGYTTKDFVLHTAVNDGQEFSGSIFQRTSDKLDVGVQLSWASGTSNTKFAIGAKYQLDDDASVRAKVNNASQVGLGYQQKLRDGVTLTLSTLVDGKNFNAGGHKIGVGLELEA
# B6: eIF3j (protein)
# chain: MADDWESAADSEVVIRPTAAASVNKWEGEDEDEDIKDSWEDEEEKKDEEKPTKTEAPAKPKPNKALKAKLEQQALLEEEAEAKRLANLSPAEKLAEKLRLQKIQEASDLKHAQEAFGVTSTCGGLDAFNPETKEEFKEFGATLSWKVGQFRESEHFPQFVEDLVRSLCVNLSAADIKKVKMNVEILHSEKLKLEKANAKKPAGKGKGKVTLRTENDDIDGYQKYGNDFTEDYDDFM
# B7: Naa35 (protein)
# chain: MYPSTLPAEADPSTMNGSSVAEPPDFQAATAAAAAAARASSLEQDEWSVGECGFLDPDVQRTMRSGSAAEDITQYPMHGWVDVTKEFHDACAELQPGELAQDMLFGLFEAMSAIEIMDPKMDVGMGFDKQDLPPPSFEAAIATGAIKLDDLTPSELIGIYDALFSCLVSWLEGNSMDQVLFTCLYLHAPAQIKDKALRVFCTAVRNLIVVIKKIIAVAAVNEEEDFQLYGNSALLAAEKAQPATVYSSLKDVEDELIRKCKKLTSTEDWMAVVHRLRFMRHLFQVIYHVEQMASNDTVDDKVDIYKILLVASEMLPGIRNTLDRGTQPEKGSDAPNPMGFSPRIHDRSQPPAFPRSIKIRDRPSSYQFLEEMISRFKYACKVTKYKDYYSALNFFIEYSKKSGQCILSRSVLQTLFSANMRMAHGKLPMKQFLRHSVQVFNSPPVLNAKHPVAADPKVQQHLENFFRYCINMNTFTQFIRICGFNRARQRDKLARLIENFDTIQVDAARLDSMMNQLANERAMEGNEPMATALKHSTHFSTWVLYNCFRAMLIFLMSGFELELYAVHEFLYIYWYPYEFLIGFLVSALTRTENILLAQEEYAEHQSKTQSGGSGAAKNRKAAKPKKNKKTQRPYRAEIVFYHALLSLCGGMYKAMGALTKDGRVRLPLSKFDNEEIRYNRRFLPFATLTSPPPVSYAEFKNVREHMMRHSVEDLYTYAAKHFDQARNVLESIQNPDQEMLDLLQIARTNFVVMNVLARGHQKEVKRQPEFDFSKHSYFPIIKLK
# B8: mei-S332 (protein)
# chain: MGSKVEQQYKLLNAELMDQVQKQRLEIGEYRKRVISLEREIMDIREEHVLQNHRQRMENISIVRSLMLSLNVDSDSLAVRQEPAPAAQINRPSGPRRSSREICKDMRRTCALARTTRPISPRRSSSVTSTVSSTSRRSSAEVQSEVVTTRIPEDRRANKPTPPPRRPAELVFDEDDSDDDFDEAVSPVEETQTEQNEENNRLFSIIEENGSEGESTDSSSSCEAIYCDTTFESSPPNAQVTVTPSGRALREVDTNIPVAVSLSRGKETGKGSWLAISVAVEDSPQEPSIQCPRLAVTRPSQSSGIFPDVNGLTPRRSLFNGIGKMAGSTSTPKSFLVEEMPSIRTRSRTAANKKSENTDMSSSFCNNSARPSRSCRPTSLVEPSLKNKLRNGSKGKAKAKK
# B9: Hakai (protein)
# chain: MDTEEVKRGRGRGRGTRARGRGRGRGRGRGKKIDDSSIADAAALAASSCAALEDSPGRLDASEDSVMQELDKDGELETPGALEEPLPHGALGAVAASGNMTPATQQPQVLQQVPPPVMSQTTISLSLARAVDMEADISQLEAPTFTTLSRGPPEPMLRLKWNHKVSLIGEKVLNPMIHCCDQCDKPILVYGRMIPCKHVFCLKCARAEPIKSCPRCTDKVLRVEQSGLGTVFMCTHGGSRYGSSGCRRTYLSQRDLQAHINHRHVAPQPPPLQPQPQLSAMAEQPKMTDLGGVGLGLELHKQRKLSESSVPISVSASIASRPVLSRLPLTGGVGNIGSIGSIPPPGSAAAAQNAIHGGHSTLTLANLTRINNANAQECHQGKASLHHTLKKGTPHQSESVADASYYSSVLASFGSAAGNPGSGPPGGGATAAAQPANPSGSHSAVGPGALIGGSTDAPTGGSSGNWQQSQYYR
# B10: flw (protein)
# chain: MGDFDLNVDSLIQRLLEMRSCRTGKQVQMTEAEVRGLCLKSREIFLQQPILLELEAPLIICGDIHGQYTDLLRLFEYGGFPPAANYLFLGDYVDRGKQSLETICLLLAYKIKYPENFFLLRGNHECASINRIYGFYDECKRRYNVKLWKTFTDCFNCLPVAAIIDEKIFCCHGGLSPDLQGMEQIRRLMRPTDVPDTGLLCDLLWSDPDKDVQGWGENDRGVSFTFGVDVVSKFLNRHELDLICRAHQVVEDGYEFFARRQLVTLFSAPNYCGEFDNAGGMMTVDDTLMCSFQILKPSEKKAKYLYSGMNSSRPTTPQRSAPMLATNKKK
# B11: Hsp23 (protein)
# chain: MANIPLLLSLADDLGRMSMVPFYEPYYCQRQRNPYLALVGPMEQQLRQLEKQVGASSGSSGAVSKIGKDGFQVCMDVSHFKPSELVVKVQDNSVLVEGNHEEREDDHGFITRHFVRRYALPPGYEADKVASTLSSDGVLTIKVPKPPAIEDKGNERIVQIQQVGPAHLNVKENPKEAVEQDNGNDK
# B12: 4E-T (protein)
# chain: MDTSKISARYSKVDLLALRYEGKSRQRPQCSTRLELQTLGFWKINLNTAALTVSSAYSNQNKNRLSPEADNSSLICSNSSSISSRRAMRNRERANNYYQRFVPTDSLLISGEDKDKDALSHGQPYKLNIIDHRSISSSHLMPAFAKRRFVISKGSNSEESNEGINTCASKGKAASSPSRKGSELDTAETCLNFVQPDHDQCMSSSPTFSTSRQERRIGSGRLLPRSDNWDYKNEKTVEASIENEKETSPNGSGSTSSLNQHNQSQHRSRTFSGRLVERVPEVTDRRFQYDSKKSFDRQGINNRRISGKEPFSTQSRSKRGNSYLIHEEPEWFSAGPKSQLETIDLHGFEDLEKNEERSVTEDKNNQIQQLDKNLDAQASKDEASMRNSNDSLNFREVIPSDEKKHTDENVVTSIQNSTDLGHPNKNKPIQMQPSQNPESEFNFDAFLNMHPLDNSVLSNDETGKSDSKGTSRFSRWFRQKEAANNNEFPGFRESHAQEKRGIPSVKDLEAQMIKVDMRTDLINPIAGSLCQTVQMEKPIARDTEAFKKLLQQLGSQARQHHPCNDDCRTINLSNIANHVHLESKLHQKINDGHLQQPELSVNVPTMPTSSHVFLQKRLEIQHLIQRLHCGDVSHDFLEKELDNPSTPAATKDVIATVLNEYSHSKRNPVVTGDPNIFTQQSFLQPQSVHQHYSQELHSQNTANHTINQLISHGNSPTPLAFTPTSVLRKMTADKDTQSPSTYCQNPQYHVHQQNAKQVGTRENVLEPQLTATMAVQPRMILGGGNFAIGQNNQHLSPNMSQSRNQQVLKWTSGNMQMVHGKTFGRPILKGGLNSMPHSNSALPFTAHKIEMQPIHQPHLQQQQHRFKAVQSVESNLNTESVHQNITSPVGWHQLYMQHQQQHHHTRQQLSQRVIYGEMHRQSNPQMSPPVPGFSDSSDSGNVIKANSLTSPSYQRDERISSPTNQLAQWFSPELLAKASAGKLPLLNVNQALSLEEFERSIQHSSGVVHN
# Columns and labels:
# Experiment in all cases: MAPPIT interaction score (arbitrary units); higher = stronger binary interaction signal, active = hit call of the paper
# MESK2 = conditions: MAPPIT configuration: N-N; pair source set: DPIM
# Mzt1 = conditions: MAPPIT configuration: N-N; pair source set: RRS
# Nedd4 = conditions: pair source set: Lit-BM-16
# ND-ACP = conditions: MAPPIT configuration: N-N; pair source set: Lit-BS-16
# Mkk4 = conditions: MAPPIT configuration: N-N; pair source set: DPIM
# Orai = conditions: MAPPIT configuration: N-N; pair source set: DPIM
# Nacalpha = conditions: MAPPIT configuration: N-N; pair source set: DPIM
# Naa30A = conditions: MAPPIT configuration: N-N; pair source set: Curagen_high_conf
# Nnk = conditions: MAPPIT configuration: N-N; pair source set: Curagen_high_conf
# MagR = conditions: MAPPIT configuration: N-N; pair source set: Lit-BS-16
# Polr1B = conditions: MAPPIT configuration: N-N; pair source set: DPIM
# pav = conditions: MAPPIT configuration: N-N; pair source set: DPIM
# MYPT-75D = conditions: pair source set: Lit-BM-16
# Mbs = conditions: MAPPIT configuration: N-N; pair source set: Lit-BM-16
# Nop17l = conditions: MAPPIT configuration: N-N; pair source set: Lit-BM-16
# Tm1 = conditions: MAPPIT configuration: N-C; pair source set: Lit-BM-16
# Zasp66 = conditions: pair source set: Lit-BM-16
# elm = conditions: MAPPIT configuration: N-N; pair source set: Lit-BS-16
# Mettl14 = conditions: MAPPIT configuration: N-N; pair source set: DPIM
# Rnmt = conditions: MAPPIT configuration: N-N; pair source set: DPIM
# Mpcp2 = conditions: MAPPIT configuration: N-N; pair source set: Lit-BS-16
# mod(mdg4) = conditions: MAPPIT configuration: N-N; pair source set: Lit-BS-16
# 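Also: HEK293T cells with Epo stimulation, STAT-responsive firefly luciferase reporter, fold induction versus unstimulated cells divided by the larger fold induction of two negative controls lacking either bait or prey.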
binder,measurement,setting,value
B1,MAPPIT interaction score,MESK2,0.135
B2,MAPPIT interaction score,Mzt1,-0.491
B3,MAPPIT interaction score,Nedd4; MAPPIT configuration: N-C,1.86
same,MAPPIT interaction score,Nedd4; MAPPIT configuration: N-N,-0.264
B4,MAPPIT interaction score,ND-ACP,1.72
B5,MAPPIT interaction score,Mkk4,1.64
same,MAPPIT interaction score,Orai,1.31
B6,MAPPIT interaction score,Nacalpha,0.261
B7,MAPPIT interaction score,Naa30A,3.72 (active)
B8,MAPPIT interaction score,Nnk,-0.26
B9,MAPPIT interaction score,MagR,2.01
same,MAPPIT interaction score,Polr1B,0.0868
same,MAPPIT interaction score,pav,0.0448
B10,MAPPIT interaction score,MYPT-75D; MAPPIT configuration: N-C,0.517
same,MAPPIT interaction score,MYPT-75D; MAPPIT configuration: N-N,-0.255
same,MAPPIT interaction score,Mbs,-0.0767
same,MAPPIT interaction score,Nop17l,-0.464
same,MAPPIT interaction score,Tm1,1.19
same,MAPPIT interaction score,Zasp66; MAPPIT configuration: N-C,0.478
same,MAPPIT interaction score,Zasp66; MAPPIT configuration: N-N,0.558
same,MAPPIT interaction score,elm,-0.48
B11,MAPPIT interaction score,Mettl14,1.35
same,MAPPIT interaction score,Rnmt,1.27
B12,MAPPIT interaction score,Mpcp2,0.135
same,MAPPIT interaction score,mod(mdg4),-0.246
